A selection: hits, their analogues and other compounds. The true share with any hit is near 21%.
Cycloheximide cs – counter-screen hit for Shiga toxin inhibitors, cycloheximide | cell reporter, cycloheximide protein synthesis inhibition counterscreen | max response, % | 300,000 tested, 12% active | AID 2314; in the data active = max response mostly above about 13%, no sharp cut-off; inactive = mostly below about 14%; note: read at 38.3 µM for the half of the compounds with a filed dose; 0% is about no effect
HCV inh – blocks hepatitis C virus. AID 651820. Huh7.5.1 HCVcc-Cre infection, luciferase reporter, 44 h. Potency, µM (series often up to 41.8 µM), for inactives: at the highest dose activity change, negative = inhibition, most hits filed as inhibitors. 340,000 tested, 3.4% active; note: potency is the fitted concentration of half-maximal effect; % is set by controls: 0 for no effect and ±100 for the full control effect
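After 44 h co-culture of compound, cells and HCVcc-Cre (~0.5 moi), substrate is added for 15 min at room temperature and luciferase measured over 15 sec. Cells were seeded at 1,000/well and pre-cultured 4 h.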
Shiga inhibitor – Shiga toxin inhibition; AID 2315; 290,000 tested, 9.2% active; inhibition, % at 38.7 µM; Vero cells, Shiga toxin protein synthesis inhibition reporter; in the data active = inhibition mostly above about 28%, no sharp cut-off; inactive = mostly below about 43%; note: 0% is about no effect
AMA1 RON2 block – inhibitors of Plasmodium falciparum AMA1-RON2 interaction. Potency, µM (titrated, usually from 58.2 µM), for the others: at the highest dose activity change, negative = inhibition, hits mostly inhibitors. 360,000 tested, 0.2% active. AID 720542. AlphaScreen AMA1-biotinylated RON2 peptide binding;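 note: potency is the fitted concentration of half-maximal effect; 0% = vehicle wells and -100% = peptide control; nearly all actives have a fitted effect of over 45% in size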
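AMA1 (3D7) with his tag at 25 nM final met compounds first, then biotinylated RON2 peptide at 25 nM; detection used donor plus acceptor beads, 10 µg/mL apiece, read by AlphaScreen after 30 min at room temperature.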
Pf growth 96h – P. falciparum growth inhibition at 96 hours; Potency, µM (titrated, usually from 28.7 µM), for inactives: top-dose activity change, negative = inhibition, hits mostly inhibitors; 320,000 tested, 6.9% active; P. falciparum luciferase reporter growth, 96 h; note: potency is the fitted concentration of half-maximal effect; % is set by controls: 0 for no effect and ±100 for the full control effect
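Two-generation exposure (96 h) targets delayed-death phenotype. Reporter parasites carrying integrated firefly luciferase, in red cells at 2% hematocrit and 0.05% parasitemia final, kept at 37 C, 5% CO2; luminescence loss indicates inhibition.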
Pf growth 48h – inhibits P. falciparum growth in the first generation, 48 h. P. falciparum luciferase growth in erythrocytes, 48 h. Potency, µM (highest dose often 28.7 µM), for inactives: at the top dose activity change, negative = inhibition, actives largely listed as inhibitors. 310,000 tested, 5.9% active; note: potency is the fitted concentration of half-maximal effect; % is set by controls: 0 for no effect and ±100 for the full control effect
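Growth was read as firefly luciferase luminescence after a 48 h, 37 C, 5% CO2 exposure of compounds to reporter-bearing P. falciparum cultures (0.1% parasitemia, 2% hematocrit final) in Albumax-supplemented RPMI 1640.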
The depositor's hits bear a star. Unless noted, calls come from the whole dose curve; as a rule, active = well fitted curve in the direction sought with a large enough effect; inconclusive = small, poorly fitted or top-dose-only effect, or another doubt; inactive = no such curve, though single readings can be large; an effect the other way counts as inactive or inconclusive.

For O=C(NCCCN1CCc2ccccc2C1)Nc1ccc(Br)cc1 the results were Cycloheximide cs 23*, HCV inh -28%, Shiga inhibitor -9, AMA1 RON2 block -8% and Pf growth 96h inconclusive.
Cc1ccc(C(=O)N2CCN3C(=O)c4ccccc4C23c2ccc(Cl)cc2)cc1 (configuration not stated) was read as Cycloheximide cs -2, HCV inh 10µM*, Shiga inhibitor -20, AMA1 RON2 block -24% and Pf growth 96h 6.6µM*.
Screening CC(O)(c1ccc(F)c(F)c1)c1nc(-c2cccc(C#N)c2)cs1 (configuration not stated) returned AMA1 RON2 block 11%.
For O=C(NCCN1CCCC(O)C1)c1cc(COc2cccc(C(F)(F)F)c2)on1 (configuration not stated) the results were AMA1 RON2 block 12%.
`C=C(C)COc1ccc2oc(C)c(C(=O)OCCOC)c2c1` gave Cycloheximide cs -1, HCV inh -13%, Shiga inhibitor -9, AMA1 RON2 block 23% and Pf growth 96h 63%.
O=C1NC[C@@H](CCCCN2C[C@H](Cc3ccc(O)cc3)N(CCc3ccccc3)C(=O)C2=O)N(CC2CCCCC2)C1=O was read as AMA1 RON2 block -5%.
`COCCOc1cc(N(CC(=O)N(C)C)S(=O)(=O)c2ccccc2)c(Cl)cc1Cl` gave Cycloheximide cs 14, HCV inh 2%, Shiga inhibitor 19, AMA1 RON2 block -16%, Pf growth 96h 12µM* and Pf growth 48h 4%.
For Cn1ccnc1SCC(=O)c1cccc(Br)c1 the results were Cycloheximide cs 27*, HCV inh 17%, Shiga inhibitor 60, AMA1 RON2 block 2% and Pf growth 96h -5%.
Nc1ccc(NC(=O)c2cccs2)c(Cl)c1 was read as Cycloheximide cs 32*, HCV inh -9%, Shiga inhibitor 55*, AMA1 RON2 block 0%, Pf growth 96h inconclusive and Pf growth 48h 194%.
Screening CCOc1ccc(NC(=O)C(c2ccccn2)N(C(=O)CCl)c2ccc(OCC)cc2)cc1 (configuration not stated) returned Cycloheximide cs 49*, HCV inh 0%, Shiga inhibitor active, AMA1 RON2 block 4%, Pf growth 96h 5% and Pf growth 48h -82%.
CC1(C)Cc2c(C#N)c(N3CCN(C(=O)c4ccccc4Cl)CC3)nc(-c3ccco3)c2CS1 was read as Cycloheximide cs -3, HCV inh inconclusive, Shiga inhibitor -9, AMA1 RON2 block inconclusive, Pf growth 96h 1.7µM* and Pf growth 48h inconclusive.
For CCCS(=O)(=O)NC(=O)C1(C)CCCN(C(=O)c2ccc3ccccc3n2)C1 (configuration not stated) the results were AMA1 RON2 block 1%.
`CCOC(=O)C(C)c1c(C(=O)c2ccc(C)nc2)c2ccccc2n1C` (configuration not stated) gave Cycloheximide cs 7, Shiga inhibitor -9, Pf growth 96h 4.7µM* and Pf growth 48h 3.7µM*.
`O=C(OCCN1CCCCC1)c1ccc(Cl)cc1` gave Cycloheximide cs 12, HCV inh 12%, Shiga inhibitor 38, AMA1 RON2 block 0% and Pf growth 96h 3%.
`CC(C)c1ccc([N+](=O)[O-])cc1S(=O)(=O)N1CCN(C)CC1` gave Cycloheximide cs 0, HCV inh 7%, Shiga inhibitor -3, AMA1 RON2 block 4%, Pf growth 96h 1% and Pf growth 48h inconclusive.
For C#C[C@]1(O)CC[C@H]2[C@@H]3CCC4=CCCC[C@@H]4[C@H]3C(=C)C[C@@]21CC the results were Pf growth 96h 9.5µM* and Pf growth 48h inconclusive.
`CCn1c(SCC(=O)Nc2ccccc2OC)nc2ccccc2c1=O` gave Cycloheximide cs 3, HCV inh inconclusive, Shiga inhibitor -19, AMA1 RON2 block -5% and Pf growth 48h -25%.
`Cc1c(NC(=O)CSc2ccc(Cl)cc2)cccc1-c1nc2cc(Cl)ccc2o1` gave Cycloheximide cs -3, HCV inh 4%, Shiga inhibitor -6, AMA1 RON2 block 1%, Pf growth 96h -14% and Pf growth 48h 22%.
For C[C@H](CO)N1C[C@H](C)[C@@H](CN(C)Cc2ccncc2)OCc2cnnn2CCCC1=O the results were AMA1 RON2 block -6%.
Screening Fc1ccccc1OCCSc1ncnc2nc[nH]c12 returned Cycloheximide cs 36*, HCV inh -7%, Shiga inhibitor 76*, AMA1 RON2 block -4%, Pf growth 96h 4.7µM* and Pf growth 48h 62%.
COc1ccccc1C(=O)Nc1sc2c(c1C(N)=O)CCCC2 was read as Cycloheximide cs 12, HCV inh inconclusive, Shiga inhibitor 44, AMA1 RON2 block 10%, Pf growth 96h inconclusive and Pf growth 48h 5%.
`Cc1ccc(C(=O)N2CCN(c3nc4ccccc4n3C)CC2)cc1` gave Cycloheximide cs 4, HCV inh -26%, Shiga inhibitor 13, AMA1 RON2 block 1%, Pf growth 96h 9% and Pf growth 48h inconclusive.
COc1ccc(CCNC(=O)c2cccc(S(=O)(=O)N3CCc4ccccc4C3)c2)cc1 was read as HCV inh 14µM*, AMA1 RON2 block 4%, Pf growth 96h inconclusive and Pf growth 48h 9.3µM*.
CC(C)C[C@@H](CNC(=O)OC(C)(C)C)NC(=O)c1nc[nH]c1C(=O)N[C@@H](CC(C)C)C(=O)CNC[C@H](CC(C)C)NC(=O)c1nc[nH]c1C(=O)N[C@@H](Cc1c[nH]c2ccccc12)C(=O)OC(C)(C)C was read as HCV inh 35% and AMA1 RON2 block 132%.
For O=C1OC(c2ccccc2)=N/C1=C\C=C\c1ccccc1[N+](=O)[O-] the results were Cycloheximide cs -1, HCV inh -7%, Shiga inhibitor -3, AMA1 RON2 block 6%, Pf growth 96h 0.47µM* and Pf growth 48h 19%.
For COc1ccccc1C(CNC(=O)CCNC(=O)c1ccccc1Cl)N1CCCC1 (configuration not stated) the results were HCV inh 11%, AMA1 RON2 block 9%, Pf growth 96h 0% and Pf growth 48h inconclusive.
For O=S1(=O)CC(O)C(O)CS1 (configuration not stated) the results were AMA1 RON2 block 5%.
For CCCCCc1ccc(-c2cn(Cc3ccc(C)cc3)nn2)cc1 the results were Cycloheximide cs 8, HCV inh -3%, Shiga inhibitor 12, AMA1 RON2 block 0%, Pf growth 96h inconclusive and Pf growth 48h inconclusive.
For Cc1ccc(NC(=O)CCc2c(C)nn(-c3ccc(N4CCCCC4)nn3)c2C)cc1F the results were Cycloheximide cs 41*, HCV inh -25%, Shiga inhibitor 71*, AMA1 RON2 block -9%, Pf growth 96h 0% and Pf growth 48h 34%.
Cn1nccc1C(=O)Nc1ccn(C23CC4CC(CC(C4)C2)C3)n1 was read as Cycloheximide cs 44*, HCV inh inconclusive, Shiga inhibitor 68*, AMA1 RON2 block 11%, Pf growth 96h 63% and Pf growth 48h 38%.
`Cc1c(C(=O)Nc2ccc3c(c2)OCO3)oc2ccccc12` gave Cycloheximide cs 43, HCV inh inconclusive, Shiga inhibitor 121*, AMA1 RON2 block inconclusive, Pf growth 96h 347% and Pf growth 48h 255%.
